The campaign covered roughly 280,000 compounds. About 50 (0.02%) were called active. The entries come from a sample that favours actives as a whole. Entries with a potency or affinity are not part of this list. A number with no mark means an inactive call. No stated cut-off is given here; in the data, active means activation above about 50% (passing the limit was not always enough); inactive means the rest.
biological target: Kappa-type opioid receptor (Homo sapiens) (UniProt P41145); experiment: KOR agonists, beta-arrestin recruitment, primary screen, cell-based, luminescence, uHTS (AID 1777); conditions: at 10 µM, hits give high values
Sequence (P41145 whole entry, looked up): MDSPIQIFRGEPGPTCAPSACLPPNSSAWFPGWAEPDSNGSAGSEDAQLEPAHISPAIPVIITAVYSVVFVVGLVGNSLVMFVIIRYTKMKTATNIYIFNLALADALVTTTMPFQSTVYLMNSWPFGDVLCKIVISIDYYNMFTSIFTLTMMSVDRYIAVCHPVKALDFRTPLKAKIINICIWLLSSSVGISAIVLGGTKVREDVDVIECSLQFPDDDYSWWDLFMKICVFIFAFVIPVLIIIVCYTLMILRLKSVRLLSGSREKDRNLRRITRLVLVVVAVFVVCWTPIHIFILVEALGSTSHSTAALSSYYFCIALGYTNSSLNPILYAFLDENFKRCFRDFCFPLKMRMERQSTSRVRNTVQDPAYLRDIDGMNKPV

Row | Compound | activation
1 | Cc1cccc(C)c1NC(=O)C1(N(Cc2ccco2)C(=O)Cn2nnnc2N)CCCCC1 | -0.3%
2 | CC(Nc1cccnc1)=C(C#N)C#N | -7.7%
3 | Cc1ccc(S(=O)(=O)Nc2ccccc2C(=O)Nc2nc(-c3ccc(F)cc3)cs2)cc1 | 13%
4 | O=C(Cc1cccs1)N(Cc1cccs1)C1(C(=O)NC2CCCCC2)CCCCC1 | -1.5%
5 | CCCCCCCCCCCCOC1OC(CO)C(O)C(O)C1NC(C)=O (configuration not stated) | -0.9%
6 | CCC(c1nnnn1C1CCCC1)N(Cc1cccs1)Cc1cc2cc(C)ccc2[nH]c1=O (configuration not stated) | 3.2%
7 | CCC(=O)Nc1c2c(nn1-c1cccc(Cl)c1)CS(=O)(=O)C2 | -8.6%
8 | Cc1ccc2cc(CN(Cc3ccc4c(c3)OCO4)Cc3nnnn3Cc3ccco3)c(=O)[nH]c2c1 | 26.7%
9 | Cn1c(=O)c2c(nc(Oc3ccc4c(c3)OCO4)n2Cc2ccc(Br)cc2)n(C)c1=O | 9.8%
10 | Cc1cc(C)cc(C(=O)NCC(=O)OCC(=O)N2CCN(S(=O)(=O)c3ccc4ccccc4c3)CC2)c1 | -0.4%
11 | O=C(CSc1nc2ccc([N+](=O)[O-])cc2[nH]1)c1ccc2ccccc2c1 | -0.1%
12 | Cc1cccc2cc(CN(Cc3cccs3)C(c3nnnn3C3CCCC3)C(C)C)c(=O)[nH]c12 (configuration not stated) | 66% (active)
13 | Cc1cccc2cc(CN(Cc3cccs3)C3(c4nnnn4C4CCCC4)CCCC3)c(=O)[nH]c12 | 9.6%
14 | COC(=O)CSc1nnc(-c2ccccn2)n1Cc1ccco1 | -0.5%
15 | Cc1ccc(N2C(=O)C(c3c(C)[nH]n(-c4ccccc4)c3=O)(C(F)(F)F)C3=C2CC(C)(C)CC3=O)cc1 (configuration not stated) | -2.8%
16 | CCN1CCc2c(sc(NC(=O)c3cc4ccccc4cc3OC)c2C(N)=O)C1 | 0.1%
17 | CCOc1ccc(-n2nnc3c(=O)n(CC(=O)c4ccccc4)cnc32)cc1 | 52.9% (active)
18 | CC(C)C[C@H](NC(=O)c1nc[nH]c1C(=O)N[C@@H](CCCCNC(=O)OC(C)(C)C)C(=O)OC(C)(C)C)C(=O)OC(C)(C)C | 5.3%
19 | Oc1cccc(C(O)CNCc2ccc(OCc3ccc(Cl)cc3Cl)cc2)c1 (configuration not stated) | 103% (active)
20 | O=C(c1ccc(Cl)cc1)N(Cc1ccc(Br)cc1)N1C(=O)CCC1=O | 1.3%
21 | COc1ccc(C(=O)CSc2nnc(-c3ccc(C)cc3)o2)cc1 | -0.9%
22 | CC(=O)Nc1nc(SCC(=O)NCC2CCCO2)[nH]c(=O)c1NC(=O)c1cccs1 (configuration not stated) | -4.2%
23 | CCCn1c(-c2cccs2)nc2nc3ccccc3nc21 | 13.8%

Row | Compound | activation
24 | COc1ccc(NC2=NCCCCC2)cc1 | -4.3%
25 | CC(=O)N(Cc1ccco1)C1(C(=O)NC2CCCC2)CCCCC1 | -1%
26 | CCN(C(=O)COC(=O)C1CCN(S(=O)(=O)c2c(Cl)cccc2Cl)CC1)C1CCCCC1 | -3.1%
27 | CCN(CC)S(=O)(=O)c1ccc(-c2nnc(SCC(=O)c3ccc(OC)cc3)o2)cc1 | 3.1%
28 | Cc1cccc(C(=O)Nc2cccc(C(=O)N/N=C/c3ccc4c(c3)OCO4)c2)c1 | -5.3%
29 | CCCNC(=O)NC(=O)CSc1nnc(-c2ccncc2)n1CC | -1.1%
30 | Cc1cccc(-n2ccnc2CN2CCN(C(C)C)C(CCO)C2)c1 (configuration not stated) | 8%
31 | O=C(c1ccccc1Cl)N(Cc1ccc(Br)cc1)N1C(=O)CCCC1=O | -1%
32 | O=C(CSc1nnc(CNC(=O)c2c(F)cccc2F)o1)c1ccccc1 | 4.5%
33 | OCCNCc1ccc(OCc2ccc(Cl)cc2Cl)cc1 | -6.2%
34 | Cc1cc(N/C(=N/S(=O)(=O)c2cc(F)ccc2F)c2ccccc2)n(-c2ccccc2)n1 | -1.3%
35 | O=C(NCc1ccccc1)c1ccc(N2C(=O)C3CCCCC3C2=O)cc1 (configuration not stated) | -2.4%
36 | Nc1ccc(C2(c3ccc(N)cc3)OC(=O)c3ccccc32)cc1 | -7.1%
37 | CCC(C)(C(=O)NC1CCCC1)N(Cc1cccs1)C(C)=O (configuration not stated) | -2.2%
38 | COc1ccc(C(=O)CSc2nnc(-c3ccc(S(=O)(=O)N4CCOCC4)cc3)o2)cc1 | 50.2% (active)
39 | Cc1cccc(C)c1NC(=O)C1(N(C(=O)c2ccccn2)c2ccc(O)cc2)CCCCC1 | -0.3%
40 | Cc1ccccc1NC(=S)N(Cc1cccs1)C1CCCCC1 | -6.5%
41 | Clc1ccccc1CSc1nnc(-c2ccccn2)n1Cc1ccco1 | 31.6%
42 | Brc1ccc(CSc2nnc(-c3cnccn3)n2Cc2ccco2)cc1 | 41.3%
43 | CC(CNC(=O)c1ccc2c(c1)OCO2)c1ccc([N+](=O)[O-])cc1 (configuration not stated) | -4.6%
44 | CC(N=C(NC#N)Nc1ccncc1)C(C)(C)C (configuration not stated) | -0.9%
45 | Cc1c(NC(=O)c2cccc(S(=O)(=O)N3CCOCC3)c2)c(=O)n(-c2ccccc2)n1C | -7.9%
46 | Cc1ccc(O)c(C(=O)c2cnn(C(=O)COc3ccc(Cl)cc3)c2)c1 | 0.1%

Row | Compound | activation
47 | CN(C)/C=C/C(=O)c1ccc(S(=O)(=O)c2ccccc2)cc1 | -5%
48 | Cc1ccc(OC(C)c2nnc(N)s2)cc1Cl (configuration not stated) | -0.5%
49 | Cc1ccc2[nH]c(=O)c(CN(C)C(=O)c3ccccn3)cc2c1 | -3.6%
50 | Cn1c(=O)c2c(nc(Oc3ccc4c(c3)OCO4)n2Cc2ccc(Cl)cc2)n(C)c1=O | 62.7%
51 | CC(=O)c1sc(N/N=C\c2ccc(Br)cc2)nc1C | 3.5%
52 | O=C(c1cnccn1)N(Cc1cccs1)C1(C(=O)NC2CCCC2)CCCCC1 | 30.1%
53 | CCC(C)(C(=O)NC1CCCCC1)N(C)C(=O)c1ccccn1 (configuration not stated) | 1.2%
54 | COc1ccc(-n2c(C)cc(C(=O)COc3ccc(-n4cnnn4)cc3)c2C)cc1 | 3.1%
55 | Nc1ccc(C2(c3ccc(N)cc3)C(=O)Nc3ccccc32)cc1 | 0.1%
56 | COc1ccc2cc(CN(CC3COCCO3)S(=O)(=O)c3c(C)cc(C)cc3C)c(=O)[nH]c2c1 (configuration not stated) | -0.5%
57 | CCCn1c(C(CO)Nc2nc(-c3cccc(Br)c3)cs2)nc2ccccc21 (configuration not stated) | 2.4%
58 | c1ccc(Cn2c(-c3cccs3)nc3nc4ccccc4nc32)cc1 | 65.7% (active)
59 | CCOc1ccc(N2C(=O)Nc3ccc(Br)cc3C2(O)C(=O)NCCN(C)C)cc1 (configuration not stated) | -0.1%
60 | CC1CCCN(C(=S)Nc2ccc(S(=O)(=O)N3CCCCC3)cc2)C1 (configuration not stated) | -0.4%
61 | Cc1oc(-c2ccccc2F)nc1CS(=O)CC(=O)NC1CC1 (configuration not stated) | 0.9%
62 | CCOC(=O)Cn1cnc2c(nnn2-c2ccccc2)c1=O | -1%
63 | O=C(NC1CCCCC1)c1ccc(S(=O)(=O)N2CCOCC2)cc1 | 2%
64 | O=C(c1ccc(S(=O)(=O)N2CCCC2)cc1)N1CCC(CN2C(=O)c3cccc4cccc(c34)C2=O)CC1 | 0.7%
65 | CN(C)S(=O)(=O)c1ccc(NC(=O)N2CCN(c3ccccc3)CC2)cc1 | 22.3%
66 | CN(c1ccccc1C(=O)Nc1ccc(CC#N)cc1)S(=O)(=O)c1ccccc1 | 2.4%
67 | CCC(C)(C(=O)NC1CCCC1)N(C)C(=O)c1ccccn1 (configuration not stated) | -0.7%
68 | CNC(=O)/C(C#N)=C/c1ccc(-c2nc3ccccc3s2)o1 | 169% (active)
69 | O=C(CN1C(=O)COc2ccccc21)N(Cc1ccc2c(c1)OCO2)CC1CCCO1 (configuration not stated) | 72.1%

Row | Compound | activation
70 | CCC(C)(C(=O)NC1CCCCC1)N(Cc1cccs1)C(=O)Cc1cccs1 (configuration not stated) | 3.8%
71 | CN(C)CC(C)(C)CNC(=O)C1CCN(CCCc2ccccc2)CC1 | -5.3%
72 | O=C(c1ccc([N+](=O)[O-])cc1)N(Cc1ccc(Cl)cc1Cl)N1C(=O)CCCC1=O | -0.8%
73 | COc1ccc(OCC(=O)NNC(=O)C2CCCO2)cc1 (configuration not stated) | 8.8%
74 | COc1ccccc1CN(Cc1cc2cc(C)ccc2[nH]c1=O)Cc1nnnn1Cc1ccco1 | -3.4%
75 | O=C(N/N=C/c1c[nH]c2ccc(Br)cc12)c1ccccn1 | 4.6%
76 | Cc1cc(Nc2ccc(Cl)cc2)n2ncnc2n1 | -0.8%
77 | Cn1c(=O)oc2cc(S(=O)(=O)N3CCN(c4ccc(F)cc4)CC3)ccc21 | -1.1%
78 | COc1cc(/C=N/Nc2ccc(C(F)(F)F)cn2)cc(OC)c1O | -5%
79 | COCC(=O)N(Cc1cc2ccccc2[nH]c1=O)c1ccc(OC)cc1 | 9.6%
80 | CC(Sc1nnc(COc2ccccc2)n1Cc1ccccc1)C(=O)O (configuration not stated) | 1.6%
81 | CCn1c(=O)c(-c2cc(=O)[nH][nH]2)c(O)c2ccccc21 | 2.3%
82 | CCOc1ccccc1NC(=O)CN(C)S(=O)(=O)c1ccc2[nH]c(=O)oc2c1 | -1.5%
83 | O=c1[nH]cc(S(=O)(=O)NCc2ccccc2)c(=O)[nH]1 | -1.3%
84 | COc1cc([N+](=O)[O-])ccc1NC(=O)Nc1ccc(C(=O)N2CCCC2)cc1 | -5.9%
85 | COC(=O)C1=CN(CC2CCCO2)C=C(C(=O)OC)C1c1ccsc1 (configuration not stated) | -4.3%
86 | O=C(Nc1nc(-c2ccccc2)cs1)c1ccccc1NS(=O)(=O)c1ccc(F)cc1 | 111% (active)
87 | CCOc1nc(NC2CCCC2)nc(N2CCC(C)CC2)n1 | -3.8%
88 | O=C(c1cnccn1)N(Cc1cccs1)C1(C(=O)NC2CCCCC2)CCCCC1 | 64.7% (active)
89 | N#C/C(=C\c1ccc(-c2ccccc2Cl)o1)C(=O)Nc1nc2ccccc2s1 | -1.8%
90 | CCCN(Cc1cc2ccc(C)cc2[nH]c1=O)C(=O)c1ccccn1 | 46.4%
91 | O=C(c1ccc2c3n(nc2c1)-c1ccccc1CO3)N1CCOCC1 | 0.7%
92 | CCC(C)(C(=O)NC1CCCCC1)N(Cc1ccco1)C(=O)CNC(=O)c1ccccc1 (configuration not stated) | 1.6%
